Measurements published in PubChem BioAssay AID1159580 (chemical genetic matrix, 2015).
Values joined by “and” are separate entries in the source; they are usually repeats but may differ in a detail not shown here. Identical values can stand only once. Out of some 5,500 compounds screened, about 2,000 (36%) were called active. About 18% were inconclusive and are not listed. Rule as the data show it: active = normalized growth mostly below about 0.91 (no sharp cut-off); inconclusive = no clear call, values can overlap the other calls; inactive = mostly above about 0.92. The list shows a part of the results.

Test: chemical genetic growth profiling, strain panel (AID 1159580);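 also: tested at 20 µM; growth read once vehicle control cultures reached saturation at 30 °C; 1 = growth at the plate median or of vehicle wells; lower values mean less growth of the strain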
Details: S. cerevisiae deletion strains, growth OD
[1] = locus YBR229C, strain ROT2, hits give low values
[2] = locus YDL101C, strain DUN1, hits give low values
[3] = locus YDR150W, strain NUM1, hits give low values
[4] = locus YHR030C, strain SLT2, hits give low values
[5] = locus YJR043C, strain POL32, hits give low values
[6] = locus YJR075W, strain HOC1, hits give low values
[7] = locus YLR039C, strain RIC1, hits give low values
[8] = locus YLR262C, strain YPT6, hits give low values
[9] = locus YPL241C, strain CIN2, hits give low values

Measured: normalized growth

CC1(C)CC23C(=O)CCC(O)C2(C)CCC13 (stereo not drawn)
inactive: locus YAL021C, strain ccr4, hits give low values 0.956 | locus YAL026C, strain drs2, hits give low values 0.989 | locus YAL030W, strain snc1, hits give low values 0.979 | locus YBL061C, strain skt5, hits give low values 0.99 | locus YBR009C, strain hhf1, hits give low values 1.02 | locus YBR021W, strain FUR4, hits give low values 0.995 | locus YBR023C, strain chs3, hits give low values 0.993 | locus YBR171W, strain sec66, hits give low values 0.974 | [1] 1.01 | locus YBR231C, strain swc5, hits give low values 1.01 | locus YBR279W, strain paf1, hits give low values 0.987 | locus YCL011C, strain gbp2, hits give low values 0.979 | locus YCL016C, strain dcc1, hits give low values 0.967 | locus YCL029C, strain bik1, hits give low values 1 | locus YCL069W, strain vba3, hits give low values 0.984 | locus YCR088W, strain abp1, hits give low values 0.985 | locus YDL005C, strain med2, hits give low values 0.97 | locus YDL035C, strain GPR1, hits give low values 1.01 | locus YDL040C, strain nat1, hits give low values 0.991 | locus YDL074C, strain BRE1, hits give low values 1.05 | [2] 1.04 | locus YDL185W, strain tfp1, hits give low values 1.01 | locus YDL192W, strain arf1, hits give low values 1 | locus YDR001C, strain nth1, hits give low values 0.986 | locus YDR069C, strain doa4, hits give low values 0.967 | locus YDR101C, strain arx1, hits give low values 0.983 | locus YDR137W, strain rgp1, hits give low values 0.974 | [3] 1 | locus YDR159W, strain sac3, hits give low values 0.988 | locus YDR162C, strain NBP2, hits give low values 1.01 | locus YDR195W, strain ref2 0.957 | locus YDR297W, strain sur2, hits give low values 1.01 | locus YDR318W, strain mcm21, hits give low values 1 | locus YDR334W, strain swr1, hits give low values 0.978 | locus YDR335W, strain msn5, hits give low values 0.989 | locus YDR388W, hits give low values 1.02 | locus YDR392W, strain spt3, hits give low values 0.939 | locus YDR502C, strain sam2, hits give low values 1.03 | locus YEL003W, strain gim4, hits give low values 0.989 | locus YEL037C, strain rad23, hits give low values 0.981 | locus YEL061C, strain CIN8 (second series), hits give low values 0.985 | locus YER015W, strain faa2, hits give low values 0.989 | locus YER016W, strain bim1, hits give low values 0.961 | locus YER110C, hits give low values 1.03 | locus YER111C, strain swi4, hits give low values 0.971 | locus YER155C, strain BEM2 (second series), hits give low values 0.985 | locus YER155C, strain BEM2, hits give low values 1 | locus YER167W, strain BCK2, hits give low values 0.997 | locus YFR010W, strain ubp6, hits give low values 1 | locus YGL078C, strain dbp3, hits give low values 1.02 | locus YGL086W, strain mad1, hits give low values 1.01 | locus YGL167C, strain pmr1, hits give low values 0.976 | locus YGL173C, strain kem1, hits give low values 0.978 | locus YGL227W, strain vid30, hits give low values 0.983 | locus YGL240W, strain doc1, hits give low values 1.01 | locus YGL248W, strain PDE1, hits give low values 1.06 | locus YGL253W, strain hxk2, hits give low values 0.984 | locus YGR135W, strain pre9, hits give low values 1.08 | locus YGR252W, strain gcn5, hits give low values 1.05 | locus YHR013C, strain ard1, hits give low values 0.952 | locus YHR027C, strain rpn1, hits give low values 0.987 | [4] 1 and 1.03 | locus YHR079C, strain IRE1 (second series), hits give low values 1.01 | locus YHR079C, strain IRE1, hits give low values 1.04 | locus YHR094C, strain hxt1, hits give low values 1.01 | locus YHR129C, strain ARP1, hits give low values 1.01 | locus YHR142W, strain chs7, hits give low values 0.96 | locus YHR200W, strain rpn10, hits give low values 1.02 | locus YIL066C, strain RNR3, hits give low values 1.01 | locus YIL073C, strain SPO22, hits give low values 1.08 | locus YIL125W, strain kgd1, hits give low values 0.998 | locus YIR030C, strain dcg1, hits give low values 1.02 | locus YJL092W, strain hpr5, hits give low values 0.994 | locus YJL095W, strain BCK1 (second series), hits give low values 0.98 | locus YJL095W, strain BCK1, hits give low values 1.1 and 1.04 | locus YJL115W, strain asf1, hits give low values 0.97 | locus YJL129C, strain trk1, hits give low values 0.955 | locus YJL134W, strain LCB3, hits give low values 1.01 | locus YJL154C, strain vps35, hits give low values 0.969 | locus YJL164C, strain tpk1, hits give low values 0.997 | locus YJL166W, strain qcr8, hits give low values 1.01 | locus YJL168C, strain set2, hits give low values 0.996 | locus YJL187C, strain SWE1 (second series), hits give low values 1.05 | [5] 0.983 | locus YJR066W, strain TOR1, hits give low values 0.972 | [6] 1.03 | locus YKL009W, strain mrt4, hits give low values 1.03 | locus YKL068W, hits give low values 1 | locus YKL085W, strain MDH1 (second series), hits give low values 1.01 | locus YKL085W, strain MDH1, hits give low values 1.01 | locus YKL160W, strain elf1, hits give low values 0.974 | locus YKL190W, strain CNB1, hits give low values 1.01 | locus YKR001C, strain vps1, hits give low values 1.04 | locus YKR026C, strain gcn3, hits give low values 0.99 | locus YKR091W, strain srl3, hits give low values 0.989 | locus YLL001W, strain dnm1, hits give low values 0.99 | locus YLL026W, hits give low values 0.994 | locus YLL041C, strain sdh2, hits give low values 0.985 | locus YLR027C, strain aat2, hits give low values 0.992 | [7] 1.13 | locus YLR058C, strain SHM2, hits give low values 1.03 | locus YLR102C, strain apc9, hits give low values 1 | locus YLR113W, strain HOG1, hits give low values 1.03 | locus YLR221C, strain rsa3, hits give low values 1.01 | locus YLR258W, strain gsy2, hits give low values 0.984 | locus YLR262C, strain YPT6 (second series), hits give low values 1.01 | [8] 1.07 | locus YLR268W, strain sec22, hits give low values 0.995 | locus YLR320W, strain mms22, hits give low values 0.997 | locus YLR330W, strain CHS5, hits give low values 1.02 | locus YLR342W, strain FKS1 (second series), hits give low values 1.01 | locus YLR342W, strain FKS1, hits give low values 0.977 | locus YLR357W, strain rsc2, hits give low values 0.956 | locus YLR370C, strain arc18, hits give low values 0.981 | locus YLR371W, strain rom2, hits give low values 0.995 | locus YLR384C, strain iki3, hits give low values 0.952 | locus YLR418C, strain cdc73, hits give low values 1.05 | locus YML016C, strain PPZ1, hits give low values 1.02 | locus YML032C, strain rad52, hits give low values 1.01 | locus YML120C, strain ndi1, hits give low values 0.984 | locus YML124C, strain tub3, hits give low values 1 | locus YMR058W, strain fet3, hits give low values 0.987 | locus YMR078C, strain ctf18, hits give low values 1.02 | locus YMR125W, strain sto1, hits give low values 0.986 | locus YMR129W, hits give low values 0.981 | locus YMR205C, strain PFK2, hits give low values 0.999 | locus YMR223W, strain ubp8, hits give low values 1.02 | locus YMR231W, strain pep5, hits give low values 0.991 | locus YMR307W, strain GAS1, hits give low values 1.08 | locus YNL067W, strain RPL9B, hits give low values 1.03 | locus YNL071W, strain lat1, hits give low values 0.991 | locus YNL183C, strain NPR1, hits give low values 0.973 | locus YNL209W, strain ssb2, hits give low values 0.988 | locus YNL233W, strain BNI4, hits give low values 1.06 | locus YNL248C, strain rpa49, hits give low values 0.951 | locus YNL250W, strain rad50, hits give low values 1.02 | locus YNL271C, strain bni1, hits give low values 0.999 | locus YNL298W, strain CLA4, hits give low values 1.01 | locus YNL307C, strain MCK1, hits give low values 1.02 | locus YNL322C, strain KRE1 (second series), hits give low values 1 | locus YNR049C, strain mso1, hits give low values 0.972 | locus YNR052C, strain pop2, hits give low values 1.03 | locus YOL012C, strain htz1 1.22 | locus YOL147C, strain pex11, hits give low values 1.02 | locus YOR001W, strain rrp6, hits give low values 1.02 | locus YOR061W, strain CKA2, hits give low values 1.01 | locus YOR069W, strain VPS5, hits give low values 1.01 | locus YOR070C, strain gyp1, hits give low values 0.987 | locus YOR080W, strain dia2, hits give low values 0.981 | locus YOR083W, strain WHI5, hits give low values 0.979 | locus YOR106W, strain vam3, hits give low values 0.962 | locus YOR136W, strain idh2, hits give low values 1.01 | locus YOR144C, strain elg1, hits give low values 1.01 | locus YOR184W, strain ser1, hits give low values 0.994 | locus YOR231W, strain MKK1, hits give low values 1.05 | locus YOR265W, strain rbl2, hits give low values 1 | locus YOR270C, strain vph1, hits give low values 0.976 | locus YOR290C, strain snf2, hits give low values 0.977 | locus YOR316C, strain cot1, hits give low values 1.01 | locus YPL051W, strain arl3, hits give low values 0.987 | locus YPL078C, strain atp4, hits give low values 0.981 | locus YPL106C, strain sse1, hits give low values 0.97 | locus YPL240C, strain hsp82, hits give low values 1 | [9] 1.01 | locus YPL256C, strain CLN2, hits give low values 1.04 | locus YPR119W, strain clb2, hits give low values 1 | locus YPR141C, strain kar3, hits give low values 1 | locus YPR163C, strain tif3, hits give low values 1.01 | locus YPR167C, strain met16, hits give low values 1.03 | strain wtn01, hits give low values 0.984

Cc1cc(S(=O)(=O)NCCNc2nccc(C(F)(F)F)n2)c(C)cc1Cl
inactive: locus YAL013W, strain DEP1, hits give low values 1.01 | [1] 1.02 | locus YCL061C, strain MRC1, hits give low values 1.01 | [2] 1.01 | locus YDL134C, strain PPH21, hits give low values 0.998 | [3] 0.933 | locus YEL061C, strain CIN8, hits give low values 1.02 | locus YGR078C, strain PAC10, hits give low values 1 | locus YGR229C, strain SMI1, hits give low values 1.02 | [4] 0.957 | locus YHR087W, strain rtc3, hits give low values 1.01 | [5] 1.01 | [6] 1 | [7] 0.991 | locus YLR058C, strain SHM2 (second series), hits give low values 1.02 | locus YLR085C, strain ARP6, hits give low values 1.01 | [8] 1.01 | locus YML094W, strain GIM5, hits give low values 0.992 | locus YMR219W, strain ESC1, hits give low values 1.01 | locus YMR263W, strain SAP30, hits give low values 0.921 | locus YNL153C, strain GIM3, hits give low values 1.02 | locus YNL298W, strain CLA4 (second series), hits give low values 0.982 | locus YNL322C, strain KRE1, hits give low values 1.01 | locus YNR030W, strain Alg12, hits give low values 1.02 | locus YOL006C, strain TOP1, hits give low values 1.02 | locus YPL055C, strain LGE1, hits give low values 1.01 | [9] 1.06 | locus YPR135W, strain CTF4, hits give low values 0.966
